Measured values from PubChem BioAssay (NCATS).
Records with an inconclusive call do not appear. Activity calls are given as the source filed them. The call rests on the fitted dose curve; in most records, active means well fitted curve in the direction sought with a large enough effect; inconclusive means small, poorly fitted or top-dose-only effect, or another doubt; inactive means no such curve, though single readings can be large; an effect the other way counts as inactive or inconclusive.

Tests used:
[1] = system: HaCat; experiment: Cytotoxic Profiling of Annotated Libraries Using Quantitative High-Throughput Screening (AID 1296008); details: Five cell lines viability, CellTiter-Glo ATP luminescence, 48-72 h; max response: hits give low values; further: nearly all actives have a fitted effect of over 60% in size
Summary of the method: (§1)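 Compounds were pin-transferred onto cells and incubated 48 or 72 hr at 37 degree Celsius, 95% humidity. CellTiter-Glo was added, plates sat 10 min at room temperature, then ATP-coupled luminescence was imaged as the viability read-out.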

[2] = system: KB-3-1; experiment: as above; details: Five cell lines viability, CellTiter-Glo ATP luminescence, 48-72 h; max response: hits give low values
Summary of the method: as §1

[3] = system: NIH3T3; experiment: as above; details: Five cell lines viability, CellTiter-Glo ATP luminescence, 48-72 h; max response: hits give low values
Summary of the method: as §1

[4] = system: C33A; experiment: Primary qHTS to identify gynecologic anti-cancer compounds using libraries of approved drugs and bioactive compounds (AID 1345084); details: Gynecologic cancer cell panel viability, ATPlite luminescence, 48 h; series mostly up to 57.5 µM; further: nearly all actives have a fitted effect of over 55% in size
Summary of the method: (§2)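 Cell viability after 48 h drug treatment, ATPlite luminescence readout; five doses.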

[5] = system: CAOV3; experiment: as above; details: Gynecologic cancer cell panel viability, ATPlite luminescence, 48 h; series mostly up to 57.5 µM
Summary of the method: as §2

[6] = system: CASKI; experiment: as above; details: Gynecologic cancer cell panel viability, ATPlite luminescence, 48 h; series mostly up to 57.5 µM
Summary of the method: as §2

[7] = system: Es-2; experiment: as above; details: Gynecologic cancer cell panel viability, ATPlite luminescence, 48 h; series mostly up to 57.5 µM
Summary of the method: as §2

[8] = system: HeLa; experiment: as above; details: Gynecologic cancer cell panel viability, ATPlite luminescence, 48 h; series mostly up to 57.5 µM
Summary of the method: as §2

[9] = system: Hek293T; experiment: as above; details: Gynecologic cancer cell panel viability, ATPlite luminescence, 48 h, control line for the selectivity index; series mostly up to 57.5 µM
Summary of the method: as §2

[10] = system: JEG-3; experiment: as above; details: Gynecologic cancer cell panel viability, ATPlite luminescence, 48 h; series mostly up to 57.5 µM
Summary of the method: as §2

[11] = system: OV90; experiment: as above; details: Gynecologic cancer cell panel viability, ATPlite luminescence, 48 h; series mostly up to 57.5 µM
Summary of the method: as §2
On the % scale 0 is the no-effect control and ±100 the full control effect.

CC1=CC(=O)CC(C)(CO)C1(O)/C=C/C(C)O[C@@H]1O[C@H](CO)[C@@H](O)[C@H](O)[C@H]1O (stereo partly drawn)
inactive: max response [1] 2.49% | max response [2] -2.84% | max response [3] -3.42% | Potency [4] | Potency [5] | Potency [6] | Potency [7] | Potency [8] | Potency [9] | Potency [10] | Potency [11]

CC(c1ncncc1F)C(O)(Cn1cncn1)c1ccc(F)cc1F (stereo not drawn)
inactive: max response [1] -2.25% | max response [2] 0.345% | max response [3] -5.84% | Potency [4] | Potency [5] | Potency [6] | Potency [7] | Potency [8] | Potency [9] | Potency [10] | Potency [11]

CC1(C)CC[C@]2(C(=O)O)CC[C@]3(C)C(=CCC4[C@@]5(C)CC[C@H](O[C@@H]6O[C@H](C(=O)O)[C@@H](O[C@@H]7OC[C@@H](O)[C@H](O)[C@H]7O)[C@H](O)[C@H]6O)C(C)(C)C5CC[C@]43C)C2C1O (stereo partly drawn)
inactive: max response [1] -24% | outcome [2] | max response [3] -13.7% | Potency [4] | Potency [5] | Potency [6] | Potency [7] | Potency [8] | Potency [9] | Potency [10] | Potency [11]

C/C=C(/COC(=O)/C(C)=C/C)C(=O)OC(CC)c1ccc(OC)c(OC)c1 (stereo not drawn)
inactive: max response [1] 3.4% | max response [2] 9.77% | max response [3] 1.56% | Potency [4] | Potency [5] | Potency [6] | Potency [7] | Potency [8] | Potency [9] | Potency [10] | Potency [11]

C/C1=C\CCC2=C[C@@H](OC2=O)c2c(C)coc2C1
inactive: max response [1] -3.91% | max response [2] 2.55% | max response [3] -21.8% | Potency [4] | Potency [5] | Potency [6] | Potency [7] | Potency [8] | Potency [9] | Potency [10] | Potency [11]

CC(C)[C@H]1CC[C@@]2(O)COC(=O)[C@H]2[C@@H]1/C=C(\CO)C(=O)O
inactive: max response [1] -2.34% | max response [2] 0.265% | max response [3] -2.01% | Potency [4] | Potency [5] | Potency [6] | Potency [7] | Potency [8] | Potency [9] | Potency [10] | Potency [11]

CC1(C)CC[C@]2(C(=O)O[C@@H]3O[C@H](CO[C@@H]4O[C@H](CO)[C@@H](O)[C@H](O)[C@H]4O[C@@H]4O[C@H](CO)[C@@H](O)[C@H](O)[C@H]4O)[C@@H](O)[C@H](O[C@@H]4O[C@H](CO)[C@@H](O)[C@H](O)[C@H]4O)[C@H]3O)CC[C@]3(C)C(=CCC4[C@@]5(C)CC[C@@H](O)[C@@](C)(C(=O)O[C@@H]6O[C@H](CO)[C@@H](O)[C@H](O)[C@H]6O)C5CC[C@]43C)[C@@H]2C1 (stereo partly drawn)
inactive: max response [1] -7.02% | outcome [2] | max response [3] 1.8% | activity change, negative = cytotoxicity [4] -23% [at 6.55 µM] | activity change, negative = cytotoxicity [5] 2.18% [at 6.55 µM] | activity change, negative = cytotoxicity [6] -2.18% [at 6.55 µM] | activity change, negative = cytotoxicity [7] 0.72% [at 6.55 µM] | activity change, negative = cytotoxicity [8] 5.19% [at 6.55 µM] | activity change, negative = cytotoxicity [9] 16.4% [at 6.55 µM] | activity change, negative = cytotoxicity [10] -0.894% [at 6.55 µM] | activity change, negative = cytotoxicity [11] -0.699% [at 6.55 µM]

CC1(C(=O)O)CCCC2(C)C3=CCC4CC3(CCC12)CC4CO (stereo not drawn)
inactive: max response [1] 2.08% | max response [2] 2.22% | max response [3] -1.37% | Potency [4] | Potency [5] | Potency [6] | Potency [7] | Potency [8] | Potency [9] | Potency [10] | Potency [11]

C=C(C)C1Cc2cc(C(=O)OC3OC(CO)C(O)C(O)C3O)ccc2O1 (stereo not drawn)
inactive: max response [1] -9.03% | max response [2] 0.614% | max response [3] -5.26% | Potency [4] | Potency [5] | Potency [6] | Potency [7] | Potency [8] | Potency [9] | Potency [10] | Potency [11]

O=C(OC[C@@]1(O)CO[C@@H](O[C@H]2[C@H](Oc3ccc(O)cc3)O[C@H](CO)[C@@H](O)[C@@H]2O)[C@@H]1O)c1ccc(O)cc1
inactive: max response [1] -0.439% | max response [2] -1.14% | max response [3] -2.03% | Potency [4] | Potency [5] | Potency [6] | Potency [7] | Potency [8] | Potency [9] | Potency [10] | Potency [11]

COc1c2c(cc3c1-c1c(cc4c(c1OC)OCO4)CC(C)C(C)C3)OCO2 (stereo not drawn)
inactive: max response [1] -1.94% | max response [2] -8.19% | max response [3] -11.8% | Potency [4] | Potency [5] | Potency [6] | Potency [7] | Potency [8] | Potency [9] | Potency [10] | Potency [11]

C=C[C@@]12COC(=O)C(=C)C1[C@@H](O)[C@H](C(=C)C(=O)OC)[C@@H](OC(=O)C(=C)CO)C2 (stereo partly drawn)
inactive: max response [1] -6.28% | outcome [2] | max response [3] -25.8% | Potency [4] | Potency [5] | Potency [6] | Potency [7] | Potency [8] | Potency [9] | Potency [10] | Potency [11]

COC(=O)/C=C/C12COC(C)(C)C1C(O)C(OC(C)=O)C1(C)C2CCC2(C)C(c3ccoc3)OC(=O)C3OC321 (stereo not drawn)
inactive: max response [1] -1.09% | max response [2] -5.77% | max response [3] -16.9% | Potency [4] | Potency [5] | Potency [6] | Potency [7] | Potency [8] | Potency [9] | Potency [10] | Potency [11]
